{"source": "PubChem BioAssay AID1030", "about": "(National Center for Advancing Translational Sciences (NCATS), 2008)", "note": "Among all 220,000 compounds or so, about 16,000 (7.3%) were called active. Another 25% or so got no clear call; they are omitted. This excerpt belongs to a sample that is enriched for actives. Unmarked numbers belong to inactive results. The call rests on the fitted dose curve; in most records, active means well fitted inhibition curve with a large enough effect (not every such curve was filed as active); inconclusive means small, poorly fitted or top-dose-only effect, or another doubt; inactive means no such curve, though single readings can be large or run the other way. Potency means the concentration at half of the fitted maximal effect."}
{"biological_target": "Aldehyde dehydrogenase 1A1 (Homo sapiens) (UniProt P00352)", "sequence (P00352 whole entry, looked up)": "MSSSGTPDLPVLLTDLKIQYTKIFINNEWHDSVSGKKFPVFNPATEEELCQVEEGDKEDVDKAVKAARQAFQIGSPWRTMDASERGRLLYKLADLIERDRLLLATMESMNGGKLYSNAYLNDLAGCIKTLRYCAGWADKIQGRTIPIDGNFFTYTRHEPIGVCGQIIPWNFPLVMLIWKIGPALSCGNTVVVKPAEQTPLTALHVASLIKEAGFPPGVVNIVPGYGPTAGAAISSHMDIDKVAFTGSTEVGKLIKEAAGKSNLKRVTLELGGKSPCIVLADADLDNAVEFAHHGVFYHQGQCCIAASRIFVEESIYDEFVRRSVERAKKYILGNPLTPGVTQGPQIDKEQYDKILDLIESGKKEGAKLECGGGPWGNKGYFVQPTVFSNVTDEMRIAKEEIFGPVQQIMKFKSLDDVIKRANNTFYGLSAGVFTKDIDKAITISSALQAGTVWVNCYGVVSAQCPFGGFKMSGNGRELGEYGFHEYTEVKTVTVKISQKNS", "test": "qHTS Assay for Inhibitors of Aldehyde Dehydrogenase 1 (ALDH1A1);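 on activity, negative = inhibition: plate controls were no enzyme wells and a reference inhibitor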", "settings": "Purified ALDH1A1, NADH fluorescence, propionaldehyde substrate; series mostly up to 75.3 µM; activity, negative = inhibition: at the top concentration", "units": {"activity, negative = inhibition": "%"}}
{"smiles": "Cn1cnnc1Sc1ccc(S(C)(=O)=O)cc1[N+](=O)[O-]", "activity, negative = inhibition": 8.01}
{"smiles": "CN1C=CC=C/C1=C1\\SC(=S)N(Cc2ccccc2)C1=O", "Potency": "12.6 µM (active)"}
{"smiles": "CCOC(=O)/C(C#N)=C/c1ccc(N2CCN(Cc3ccccc3)CC2)cc1", "activity, negative = inhibition": -2.33}
{"smiles": "O=Cc1cn(Cc2ccccc2)nc1-c1cccnc1", "activity, negative = inhibition": -6.61}
{"smiles": "O=C(CSc1cccc[n+]1[O-])c1ccc(Cl)cc1", "activity, negative = inhibition": 1.65}
{"smiles": "CNC(=O)C(=O)N/N=C/c1ccccn1", "activity, negative = inhibition": -4.05}
{"smiles": "CC(C)(C)c1nnc(N/N=C/c2ccc(O)cc2)n(N)c1=O", "activity, negative = inhibition": -9.92}
{"smiles": "O=C(Nc1ccc(S(=O)(=O)Nc2ncccn2)cc1)c1cncc(Br)c1", "activity, negative = inhibition": 15.6}
{"smiles": "C/C(=N\\NC(=O)COc1c(C)cccc1C)c1cccs1", "activity, negative = inhibition": -2.33}
{"smiles": "O=C1CCC(=O)N1c1ccc(NCCc2ccccc2F)c([N+](=O)[O-])c1", "activity, negative = inhibition": 8.56}
{"smiles": "CCN1CCN(C(=O)CN(C)S(=O)(=O)c2ccc3ccccc3c2)CC1", "activity, negative = inhibition": -8.69}
{"smiles": "CCOC(=O)C1=NO[C@@]2(C=C(Br)C(=O)[C@H]3O[C@H]32)C1", "activity, negative = inhibition": -3.87}
{"smiles": "Cc1cccc(N2CCN(c3ccc(NC(=O)/C=C\\C(=O)O)cc3)CC2)c1", "Potency": "25.1 µM (active)"}
{"smiles": "O=C(Nc1cccc2cccnc12)c1cccc(N2C(=O)CCC2=O)c1", "activity, negative = inhibition": -7.93}
{"smiles": "CC(=O)NC1C(Oc2ccc(C=O)cc2)OC(COC(C)=O)C(OC(C)=O)C1OC(C)=O", "note": "(stereo not drawn)", "Potency": "3.55 µM (active)"}
{"smiles": "O=C(Nc1ccccc1Cc1ccccc1)c1ccc2c(c1)SC1=NS(=O)(=O)CCN12", "Potency": "7.94 µM (active)"}
{"smiles": "S=C(NC1CCCCC1)NN1CCOCC1", "activity, negative = inhibition": 1.83}
{"smiles": "CCOC(=O)C1=C(C)N=C2c3ccccc3C(=O)C2C1c1ccc(Br)cc1", "note": "(stereo not drawn)", "activity, negative = inhibition": 15.5}
{"smiles": "O=C(N/N=C/c1ccc2c(c1)OCO2)c1ccc(Cn2cc([N+](=O)[O-])cn2)o1", "activity, negative = inhibition": -3.18}
{"smiles": "COc1ccc(CC(NC(C)=O)C(=O)NC2CCN(C(=O)C3CC3)CC2)cc1OC", "note": "(stereo not drawn)", "activity, negative = inhibition": 5.16}
{"smiles": "CC1=C2[C@@H](O)[C@H]([C@@H](C)C(=O)NCCC(C)C)CC[C@@]2(C)C=CC1=O", "activity, negative = inhibition": 3.98}
{"smiles": "CCOc1ccc(C(=O)Nc2cccc(-c3ccc4nncn4n3)c2)cc1", "activity, negative = inhibition": 6.9}
{"smiles": "CC1(C)NC(=O)N(CCOc2cccc(Oc3ccccc3)c2)C1=O", "activity, negative = inhibition": -11.9}
{"smiles": "CCc1ccc(-n2c(=S)sc3c(=O)n(-c4ccccc4OC)c(=S)[nH]c32)cc1", "Potency": "12.6 µM (active)"}
{"smiles": "COc1ccc2c(c1)CCC/C2=N\\OC(=O)c1ccccc1F", "activity, negative = inhibition": -20.5}
{"smiles": "Cc1ccc(C(=O)NC(=S)NCCN2CCOCC2)cc1", "activity, negative = inhibition": 5.75}
{"smiles": "Cc1ccc(S(=O)(=O)N(C)c2ccc(OCC(=O)NC3=NCCS3)cc2)cc1", "activity, negative = inhibition": -3.62}
{"smiles": "NC(=O)CC[C@@H]1NC(=O)[C@H](CO)NC(=O)c2cc([N+](=O)[O-])cc(I)c2NCC[C@@H](C(N)=O)NC1=O", "Potency": "12.6 µM (active)"}
{"smiles": "CC(C)(C)n1nnnc1C(c1ccc(F)cc1)N1CCN(Cc2ccc3c(c2)OCO3)CC1", "note": "(stereo not drawn)", "activity, negative = inhibition": -1.16}
{"smiles": "CCOc1cc(N2CCOCC2)c(OCC)cc1NC(=O)C1=NN(c2cccc(C)c2)C(=O)CC1", "activity, negative = inhibition": 7.65}
{"smiles": "Cn1c(-c2ccc(F)cc2)cnc1SCC(=O)NNC(=O)Cc1ccccc1", "activity, negative = inhibition": 0.789}
{"smiles": "COc1ccc(C(=O)CSc2nnc(COc3ccccc3)n2Cc2ccco2)cc1", "Potency": "8.91 µM (active)"}
{"smiles": "CCCCCCCCCCCCC(NC(C)=O)(C(=O)OCC)C(=O)OCC", "activity, negative = inhibition": 2.57}
{"smiles": "COc1ccc(C(=O)N2CCC(C(=O)Nc3ccc(C)cc3)CC2)cc1", "activity, negative = inhibition": -1.59}
{"smiles": "CN1CCN(CCC(=O)N/N=C/C=C2\\N(C)c3ccccc3C2(C)C)CC1", "activity, negative = inhibition": 3.13}
{"smiles": "Cc1cccc(C(=O)NCC(=O)OCC(=O)N2CC3(C)CC2CC(C)(C)C3)c1", "note": "(stereo not drawn)", "activity, negative = inhibition": 3.13}
{"smiles": "CCOC(=O)c1oc2c(CN3CCN(CCO)CC3)c(O)c(CC)cc2c(=O)c1-c1nc2ccccc2s1", "Potency": "28.2 µM (active)"}
{"smiles": "CCOC(=O)Cc1cc(=O)[nH]c(=O)[nH]1", "activity, negative = inhibition": 9.06}
{"smiles": "CCOC(=O)/C=C/C(=O)OCC(=O)NC(c1ccccc1)c1ccccc1", "activity, negative = inhibition": 1.27}
{"smiles": "COc1ccc(N=Nc2ccc(O)c(P(=O)(c3ccccc3)c3ccccc3)c2)cc1", "activity, negative = inhibition": 6.87}
{"smiles": "CCN(CC)CC1(O)CCN(C(=O)c2ccc(Cl)c(Cl)c2)CC1", "activity, negative = inhibition": -1.58}
{"smiles": "CC(=O)N1CCc2cc(S(=O)(=O)Nc3ccccc3N3CCN(C)CC3)ccc21", "activity, negative = inhibition": 7.2}
{"smiles": "CC(C)(C)OC(=O)N1CCC(NC(=O)c2[nH]cnc2C(=O)N[C@@H](Cc2ccccc2)C(=O)OCc2ccccc2)CC1", "activity, negative = inhibition": -3.65}
{"smiles": "CCN(CC)C(=O)CS(=O)CC(=O)Nc1cc(OCCOC)c(Cl)cc1Cl", "note": "(stereo not drawn)", "activity, negative = inhibition": 0.334}
{"smiles": "COc1ccc2c(CC(=O)OCC(=O)NC(N)=O)coc2c1", "activity, negative = inhibition": -5.14}
{"smiles": "O=C(O)CCCCOn1ccnc1", "activity, negative = inhibition": -0.454}
{"smiles": "O=[N+]([O-])c1cc(S(=O)(=O)Nc2cccc(Cl)c2)ccc1N=Nc1c(O)[nH]c2ccccc12", "activity, negative = inhibition": 7.9}
{"smiles": "NNC(=O)C1CCCn2c1nc1sc3c(c1c2=O)CCCC3", "note": "(stereo not drawn)", "Potency": "12.6 µM (active)"}
{"smiles": "Nc1nc2c(ncn2[C@@H]2O[C@H](COP(=O)(O)OP(=O)(O)OP(=O)(O)O)[C@@H](O)C2O)c(=O)[nH]1", "note": "(stereo partly drawn)", "activity, negative = inhibition": 4.41}
{"smiles": "CCCC(c1nnnn1C(C)(C)C)N1CCN(Cc2ccccc2)CC1", "note": "(stereo not drawn)", "activity, negative = inhibition": -2.73}
{"smiles": "Nc1ccccc1Sc1ccc(C(F)(F)F)cc1[N+](=O)[O-]", "activity, negative = inhibition": 1.57}
{"smiles": "Cc1nn(CCOc2ccccc2)c(=O)n1-c1ccccc1F", "activity, negative = inhibition": -4.02}
{"smiles": "COc1ccccc1C(=O)Nc1ccc(NC(=O)c2ccco2)c(C)c1", "Potency": "8.91 µM (active)"}
{"smiles": "O=S(=O)(NCC1CCCO1)c1ccc2ccccc2c1", "note": "(stereo not drawn)", "activity, negative = inhibition": -7}
{"smiles": "C/C(=N/NC(=O)c1ccc(Br)o1)c1ccc(C)o1", "activity, negative = inhibition": -10.1}
{"smiles": "Fc1ccccc1COc1ccccc1CNCc1ccncc1", "activity, negative = inhibition": 8.32}
{"smiles": "Cc1cc(C)c(S(=O)(=O)N2CCOCC2)cc1C", "activity, negative = inhibition": 8.64}
{"smiles": "O=C(NCc1ccncc1)C(=O)NCc1ccco1", "activity, negative = inhibition": -1.71}
{"smiles": "NC(=O)c1ccc(NC(=O)COC(=O)C(Cc2ccccc2)NC(=O)c2ccccc2)cc1", "note": "(stereo not drawn)", "Potency": "0.891 µM (active)"}
{"smiles": "CCCCCC1CCC(c2nnc(SCC(C)=O)o2)CC1", "note": "(stereo not drawn)", "activity, negative = inhibition": -4.68}
{"smiles": "O=C(NCC1CCCO1)C1CCN(C2CCN(C(=O)C3CCCCC3)CC2)CC1", "note": "(stereo not drawn)", "Potency": "inactive"}
{"smiles": "CC(C)(O)C#Cc1ncc(C(F)(F)F)cc1Cl", "activity, negative = inhibition": 8.76}
{"smiles": "CCOC(=O)NNC(=O)c1ccc(Cl)cc1", "activity, negative = inhibition": -3.42}
{"smiles": "Cc1cc(C(C)(C)C)cc(C)c1N", "activity, negative = inhibition": 1.92}
{"smiles": "Cc1ccccc1OCc1nnc(SCC(=O)N2c3ccccc3Sc3ccc(Cl)cc32)o1", "Potency": "10 µM (active)"}
{"smiles": "CCC1CCCCN1S(=O)(=O)Cc1ccccc1Cl", "note": "(stereo not drawn)", "activity, negative = inhibition": -1.74}
{"smiles": "CCN1C(=O)/C(=C2\\SC(N3CCCCC3)=NC2=O)c2ccccc21", "Potency": "10 µM (active)"}
{"smiles": "Cc1ccc(C2C3=C(Nc4[nH]n(-c5ccccc5)c(=O)c42)c2ccccc2C3=O)cc1", "note": "(stereo not drawn)", "Potency": "11.2 µM (active)"}
